High-throughput results from PubChem BioAssay.
Most compounds without a hit are left out; they make up all but 1.3% or so of the library.
ALOX12 inh – Primary qHTS assay for inhibitors of human arachidonate 12S-lipoxygenase (ALOX12): Round 2. actives 1.1% (n = 580,000). Potency, µM (series often up to 108 µM), usual class: inhibitors. purified 12hLO, xylenol orange hydroperoxide absorbance
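Hydroperoxide product was detected by ferrous iron/xylenol orange as the 573 to 405 nm absorbance ratio. Arachidonic acid at 40 uM (final) was turned over for 30 min at room temperature by 150 nM human 12hLO, pH 7.0 Hepes buffer, after 15 min compound preincubation.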
PTHR1 ag – qHTS for PTHR1 Agonists: Primary Screen | AID 743266, 2014 | HEK293 GP2 PTHR1 cells, GloSensor cAMP luminescence, 1 h | Potency, µM (titrated, usually from 115 µM), most hits filed as activators | Parathyroid hormone/parathyroid hormone-related peptide receptor (Homo sapiens), Q03431 | actives 0.075% (n = 410,000); also: nearly all actives have a fitted effect of over 55% in size
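HEK-293-derived GP2 cells expressing PTHR1 and a GloSensor cAMP reporter, 3,000/well, plated overnight, given luciferin plus IBMX (each 0.5 mM as added) for 1 h at 37 °C, then compound for 1 h at 37 °C. Luminescence was read after 15 min at room temperature.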
miR-21 act – qHTS Assay for Modulators of miRNAs and/orActivators of miR-21. AID 2288, 2010. HeLa miR-21 FLuc reporter, luciferase, 48 h. 340,000 tested, under 10 active. Potency, µM (titrated, usually from 38.3 µM), most hits filed as activators;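 also: miR-21 action dims this reporter so a rising signal means less miR-21 action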
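Compounds were titrated across several concentrations (up to approximately 40 uM) and incubated 48 hours with HeLa miR-21-FLuc reporter cells (miR-21 target sequence downstream of FLuc, endogenous miR-21). Readout was firefly luciferase luminescence after lytic detection reagent.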
Giardia killer – Small Molecules that selectively kill Giardia lamblia: qHTS. Giardia lamblia trophozoite viability. activity change, % at 7.66 µM, hits read low. actives 0.15% (n = 340,000). AID 540267, 2011; in the data active = activity change below about -80%; inconclusive = between about -30% and that limit;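 also: parasites exposed to compound for two days anaerobically before the ATP read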
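Luminescent ATP signal served as the viability read-out, measured 15-30 min after adding ATP detection reagent to trophozoites that had been incubated with compounds for 48 hrs at 37 deg C anaerobically at 100 cells/well.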
PINK1 expr mod – A Quantitative High throughput Screen to Identify Chemical Modulators of PINK1 Expression; AID 624263, 2012; Potency, µM (titrated, usually from 76.6 µM), usual class: activators; PINK1 immunofluorescence, high-content cytometry, 24 h; actives 0.2% (n = 410,000); active = well fitted activation curve with a large enough effect; inconclusive = small, poorly fitted or top-dose-only effect; cell line not stated here; also: nearly all actives have a fitted effect of over 65% in size
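PINK1 protein, normally rapidly degraded, was detected by immunofluorescence after 24 hour compound treatment of a stable cell line. Titration data (5 concentrations) came from laser-scanning cytometry, with CCCP-treated wells as controls.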
ERG-DNA inh – qHTS for Small Molecule Inhibitors of the ERG Ets/DNA interaction | fluorescence polarization, His-ERG Ets domain / labelled DNA | Potency, µM (series often up to 76.9 µM), most hits filed as inhibitors | actives 0.028% (n = 370,000); active = well fitted inhibition curve with a large enough effect in the polarisation, with a control signal flat; inconclusive = small, poorly fitted or top-dose-only effect, or effect the other way, or a change in a side signal; inactive = no such curve, though single readings can be large or run the other way; the % refers to the polarisation;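 also: polarization taken with two DNA probes labelled with fluorescein and Texas red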
Target sequence (P11308 whole entry, looked up, the tested form may be a part): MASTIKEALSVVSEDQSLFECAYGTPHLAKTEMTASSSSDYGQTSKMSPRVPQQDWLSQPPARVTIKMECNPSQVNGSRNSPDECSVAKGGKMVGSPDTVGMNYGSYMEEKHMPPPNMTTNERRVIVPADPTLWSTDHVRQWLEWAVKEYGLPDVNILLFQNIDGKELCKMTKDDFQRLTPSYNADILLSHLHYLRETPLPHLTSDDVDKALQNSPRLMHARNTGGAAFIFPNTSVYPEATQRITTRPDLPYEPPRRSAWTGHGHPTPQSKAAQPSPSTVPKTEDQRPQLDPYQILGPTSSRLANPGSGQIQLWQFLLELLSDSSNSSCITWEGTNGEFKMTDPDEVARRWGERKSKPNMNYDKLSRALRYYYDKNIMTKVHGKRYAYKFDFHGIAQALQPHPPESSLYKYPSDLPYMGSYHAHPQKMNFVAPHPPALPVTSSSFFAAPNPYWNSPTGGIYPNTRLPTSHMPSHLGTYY
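His-tagged ERG Ets domain (1 uM in the protein solution; 300mM KCl, 50mM Tris-HCl, 1mM EDTA, 1mM DTT, pH 7.5) received compound, then a probe mix of 5 nM fluorescein-DNA and 100nM Texas-615-DNA. Fluorescence polarization was read for both dyes.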
A number is an active result; - = inactive; ? = inconclusive; . = no result given; ! = not confirmed by another sample. Unless noted, calls follow the shape of the dose curve; as a rule, active = well fitted curve in the direction sought with a large enough effect; inconclusive = small, poorly fitted or top-dose-only effect, or another doubt; inactive = no such curve, though single readings can be large; an effect the other way counts as inactive or inconclusive.

SMILES | ALOX12 inh | PTHR1 ag | miR-21 act | Giardia killer | PINK1 expr mod | ERG-DNA inh
COc1cc(CNn2cn[nH]c2=S)cc(Cl)c1OCc1ccc(F)cc1 | ? | - | - | - | - | -
CCOC(=O)Cn1c(=NC(=O)c2ccc([N+](=O)[O-])s2)sc2ccccc21 | - | - | - | -96 | 25µM | -
CC(C)Cn1c(-c2ccc(Br)cc2)c[nH]c1=S | 35µM | - | - | - | - | -
COc1ccccc1NC(=S)NCCC(c1ccccc1)c1ccccc1 | 35µM | - | - | - | - | -
Cc1nc(-c2ccc(F)cc2)sc1CCNC(=O)C(=O)Nc1ccc2c(c1)OCO2 | ? | - | - | . | - | -
CC(C)(O)C(=O)NNC(=S)Nc1cccc(C(F)(F)F)c1 | - | - | - | - | - | -
O=C(c1ccc(C(F)(F)F)cc1)N1CCC(c2nn(-c3ccc(F)cc3)c(=O)[nH]2)CC1 | 22µM | . | . | . | . | .
COc1ccc(-n2c(=O)c(CCc3ccccc3)nc3cnc(N4CCN(C)CC4)nc32)cc1 | 13µM | . | . | . | - | .
COc1ccc(Cl)cc1NC(=S)NCCO | - | - | - | - | - | -
CN1CCN(c2ccccc2NC(=O)c2ccc(-c3cccc([N+](=O)[O-])c3)o2)CC1 | - | - | - | - | - | .
CCOC(=O)c1ccc(/C=C2/C=C(c3ccccc3)N(c3ccc(Cl)c(C(=O)O)c3)C2=O)cc1 | 45µM | - | - | - | - | -
N#Cc1ccc(N2C[C@@H]3OCC(=O)N(CC4CCCCC4)[C@@H]3C2)nc1 | - | . | . | . | . | .
O=C(O)Cn1ccc2cc(OCc3cccc(-c4ccc(F)c(Cl)c4)c3)cnc21 | 50µM | . | . | . | . | .
O=C(Cn1cnc2onc(-c3ccc(Cl)cc3)c2c1=O)Nc1ccc(F)cc1 | 45µM | - | - | . | - | -
COC(=O)CCC(=O)OC1(C)C(=O)C2=CN(c3ccccc3)C(c3ccc(OC)cc3)=CC2=C(Br)C1=O (stereo not given) | 40µM | - | . | - | - | -
Cc1ccc(C(=O)O)cc1NC(=S)NC(=O)c1ccc(COc2ccccc2)cc1 | 2.8µM | - | - | - | - | -
CCCn1cnc2c1CN(C(=O)c1ccccc1)[C@H](C(=O)OC)C2 | - | . | . | . | . | .
CC1(c2ccccc2)N(Cc2cccnc2)C(=O)OC12CCN(Cc1ccccc1)CC2 (stereo not given) | - | . | . | . | . | .
CCN(CC)CCCNC(=O)c1ccc2c(c1)NC(=O)C(CS(=O)(=O)Cc1cccc(Br)c1)N2 (stereo not given) | - | 16µM | - | . | - | -
CCN(CC)CCNC(=O)c1ccc2c(c1)NC(=O)C(CS(=O)(=O)Cc1cccc(Br)c1)N2 (stereo not given) | - | ? | - | . | - | -
O=C(O)c1cc(-c2cccs2)nc2ccc(Br)cc12 | - | . | - | . | . | .
CCOCCOC(=O)COc1ccc2c(=O)c(Oc3ccc(OC)cc3)coc2c1 | - | - | - | - | - | -
Cc1ccc(-c2nccc(N3CCC(O)C3)n2)c(C)c1 (stereo not given) | 35µM | . | . | . | . | .
CCC1=C/C(=C/c2sc3ccccc3[n+]2CC)CC(C)(C)C1 | ? | - | - | - | - | -
Cc1ccc(/C(O)=C2\C(=O)C(=O)N(C)C2c2ccc(Br)cc2)cc1 (stereo not given) | ? | - | - | - | - | -
SMILES | ALOX12 inh | PTHR1 ag | miR-21 act | Giardia killer | PINK1 expr mod | ERG-DNA inh
CS(=O)(=O)N1C[C@H]2CCN(C(=O)c3ccc(F)cc3Cl)C[C@H]21 | - | . | . | . | . | .
CC(C)N1C(=O)[C@@H]2[C@@H](CCN2C(=O)CSCC(=O)O)N(Cc2cccc(F)c2)C1=O | 35µM | . | . | . | . | .
O=C(O)Cc1sc(N/N=C\c2ccccc2)nc1-c1ccccc1 | 45µM | - | - | - | - | -
Cc1nnc(Nc2ccc(Cl)cc2)n(N)c1=O | - | - | - | - | - | -
Cc1nn(Cc2ccc(F)cc2)c(C)c1NC(=O)c1noc2c1CCCCC2 | - | - | - | - | - | -
CC1CCc2c(sc(/N=C/c3ccco3)c2C(N)=O)C1 (stereo not given) | - | - | - | - | - | -
O=C1CSC(c2cn(-c3ccccc3)nc2-c2cc3ccccc3o2)N1Cc1ccccc1 (stereo not given) | - | - | - | - | - | -
COc1cc(C(=O)NCC(=O)OCc2ccccc2Cl)cc(OC)c1OC | - | - | - | - | - | -
COc1cc(CNc2ncn[nH]2)cc(Br)c1OC | - | - | - | - | - | -
CCCc1c(-c2ccc(Cl)cc2)ncn1Cc1cccc(-c2ccccc2)c1 | 5µM | - | . | . | . | .
CCCCn1c(-c2sccc2C)n[nH]c1=S | 40µM | - | - | ? | - | -
Cc1ccc(-c2cc(C(=O)OC(C)C(=O)NC(=O)NC3CCCC3)c3ccccc3n2)o1 (stereo not given) | 4µM | . | . | . | . | .
Cc1ccc(C(=O)Nc2ncccc2C)o1 | - | - | . | - | - | -
COC(=O)c1ccc2nc(-c3ccc(C#N)cc3)c(Cc3ccsc3)n2c1 | ? | - | . | . | - | .
COCCNC(=O)C(=O)c1cc(C)n(-c2ccc([N+](=O)[O-])cc2)c1C | - | - | - | - | - | -
Cc1ccc(-c2cc3ccccn3c2C=O)cc1C | 16µM | . | . | . | . | .
CCOC(=O)c1nn(-c2ccccc2C)c(=O)c2c(N)scc12 | ? | - | - | - | - | -
Cc1ccc(C(C)C)c(OCc2n[nH]c(=S)n2Cc2ccc(Cl)cc2)c1 | 28µM | . | . | . | . | .
COc1ccc(C)cc1NC(=O)N1CCN(c2nnc(C)c3c(C)n(-c4ccccc4)nc23)CC1 | - | - | - | . | 28µM | -
C=CCN1CCN(C(=O)CCC[C@H]2NC[C@@H]3C[C@H]2CN(Cc2ccccc2)C3)CC1 | 5.6µM | . | . | . | . | .
CN1c2ccccc2SC2C(c3ccccc3)=NOC21 (stereo not given) | - | - | . | . | - | .
CC(O)(CS(=O)(=O)Cc1ccc(Cl)cc1)C(=O)Nc1cccc(C(F)(F)F)c1 (stereo not given) | 3.2µM | - | - | - | - | -
Cc1cc(C)c2c(CN3CCN(Cc4ccccc4)CC3)cc(=O)oc2c1 | 14µM! | - | - | - | - | -
O=C(Nc1nc2ccccc2[nH]1)c1ccc(F)cc1 | - | - | - | ? | - | -
CC(=O)N(C)c1nnc(-c2cnccn2)s1 | - | - | - | - | - | -
Cn1c(NCCN(CCO)CCCc2ccc([N+](=O)[O-])cc2)cc(=O)n(C)c1=O | - | - | . | - | - | -
